# Assay results taken from the supplement of paper PMC8728848.
# Only a selection was taken, and the strongest signals are over-represented in it overall.
# Columns and labels:
# Assay in all cases: glycan array binding signal (z-score within array); higher = stronger binding
# Conditions in all cases: glycan notation: IUPAC condensed, linker removed
# [1] = target: Gal3S(b1-3)[Fuc(a1-4)]GlcNAc
# Outline: (§1)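 The Consortium for Functional Glycomics database supplied 3228 glycan arrays, of which those lacking an available protein sequence were dropped. The binding signal, a within-array Z-score, was averaged across arrays of the same protein sequence and across linkers. Negative scores can be read as non-binding.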
# [2] = target: GalNAc(b1-4)GlcNAc(b1-3)GalNAc(b1-4)GlcNAc
# Outline: as §1
# [3] = target: Glc(a1-4)Glc(a1-4)Glc(a1-4)Glc
# Outline: as §1
# GlcA(b1-6)Gal = target: GlcA(b1-6)Gal
# Outline: as §1
# [4] = target: GlcNAc(a1-4)Gal(b1-4)GlcNAc(b1-3)Gal(b1-4)Glc
# Outline: as §1
# [5] = target: GlcNAc(a1-4)Gal(b1-4)GlcNAc(b1-3)Gal(b1-4)[Fuc(a1-3)]GlcNAc(b1-3)Gal(b1-4)[Fuc(a1-3)]GlcNAc
# Outline: as §1
# [6] = target: GlcNAc(b1-2)[GlcNAc(b1-6)]Man(a1-6)[GlcNAc(b1-2)Man(a1-3)]Man(b1-4)GlcNAc(b1-4)[Fuc(a1-6)]GlcNAc
# Outline: as §1
# [7] = target: GlcNAc(b1-3)Gal(b1-4)GlcNAc(b1-3)Gal(b1-4)GlcNAc(b1-2)[GlcNAc(b1-3)Gal(b1-4)GlcNAc(b1-3)Gal(b1-4)GlcNAc(b1-6)]Man(a1-6)[GlcNAc(b1-3)Gal(b1-4)GlcNAc(b1-3)Gal(b1-4)GlcNAc(b1-2)Man(a1-3)]Man(b1-4)GlcNAc(b1-4)[Fuc(a1-6)]GlcNAc
# Outline: as §1
# [8] = target: GlcNAc(b1-3)Gal(b1-4)GlcNAc(b1-6)[GlcNAc(b1-3)Gal(b1-3)]GalNAc
# Outline: as §1
# GlcNAc(b1-6)GalNAc = target: GlcNAc(b1-6)GalNAc
# Outline: as §1
# Kdn(a2-3)Gal(b1-4)GlcNAc = target: Kdn(a2-3)Gal(b1-4)GlcNAc
# Outline: as §1
# [9] = target: Neu5Ac(a2-3)Gal(b1-3)GalNAc(b1-4)[Neu5Ac(a2-8)Neu5Ac(a2-3)]Gal(b1-4)Glc
# Outline: as §1
# [10] = target: Neu5Ac(a2-3)Gal(b1-3)[GlcNAc(b1-6)]GalNAc
# Outline: as §1
# [11] = target: Neu5Ac(a2-3)Gal(b1-4)GlcNAc(b1-2)[Neu5Ac(a2-3)Gal(b1-4)GlcNAc(b1-4)]Man(a1-3)[GlcNAc(b1-4)][Neu5Ac(a2-3)Gal(b1-4)GlcNAc(b1-4)Man(a1-6)]Man(b1-4)GlcNAc(b1-4)GlcNAc
# Outline: as §1
# [12] = target: Neu5Ac(a2-3)Gal(b1-4)GlcNAc(b1-3)Gal(b1-4)GlcNAc(b1-3)Gal(b1-4)GlcNAc(b1-2)Man(a1-3)[Neu5Ac(a2-3)Gal(b1-4)GlcNAc(b1-3)Gal(b1-4)GlcNAc(b1-3)Gal(b1-4)GlcNAc(b1-2)Man(a1-6)]GalNAc
# Outline: as §1
# [13] = target: Neu5Ac(a2-3)Gal(b1-4)GlcNAc(b1-6)GalNAc
# Outline: as §1
# [14] = target: Neu5Ac(a2-3)Gal(b1-4)[Fuc(a1-3)]GlcNAc
# Outline: as §1
# [15] = target: Neu5Ac(a2-3)Gal6S(b1-4)GlcNAc
# Outline: as §1
# [16] = target: Neu5Ac(a2-3)[GalNAc(b1-4)]Gal(b1-4)Glc
# Outline: as §1
# [17] = target: Neu5Ac(a2-6)Gal(b1-4)GlcNAc(b1-2)Man(a1-3)[Man(a1-6)]Man(b1-4)GlcNAc(b1-4)GlcNAc
# Outline: as §1
# [18] = target: Neu5Ac(a2-6)Gal(b1-4)GlcNAc(b1-2)Man(a1-3)[Neu5Ac(a2-3)Gal(b1-4)GlcNAc(b1-2)Man(a1-6)]Man(b1-4)GlcNAc(b1-4)GlcNAc
# Outline: as §1
# [19] = target: Neu5Ac(a2-6)Gal(b1-4)GlcNAc(b1-3)Gal(b1-4)GlcNAc(b1-3)Gal(b1-4)GlcNAc
# Outline: as §1
# [20] = target: Neu5Gc(a2-3)Gal(b1-4)GlcNAc
# Outline: as §1
binder,measurement,setting,value
GS14009A-pdi-495-27-495 (Parabacteroides distasonis) (protein) FEEVNTDPDSPTDVPTTNLLAYSLYYTSYRLYDRWFAMDEPMTFCGYASKMTYIDESRYNFRTGVQDTNWEYLYRILNNLKDIEKRATFNETPNMLNVSKVMQVHLMQVATDRWRDVPYTDAAKMTDGILQPKYDKQEDIYPGLLATLKEAADGFADGGSDDLGEGDLLFGGDIEKWQRYCNSMRLRLAMRISEVSPALAKETVEEVMGNPTKYPIMESNDDNAFFWWIGTDPNYYEPMADGYRTRKTEYCAADVIVDHMNTREDPRRSSYFQPTKESVEAGEPKYVGYTIGAKANAVASKYSIWGARFFTDLAGFSPYMRVAEPWFCVAEASMLGWNTGISAEDAYNKAVTYSMEENSVSAEDIADYLANAGKFTNDKKQIYYEEWVAMFKQGMEGWSLYRRTGVPDNLYPAPGRPANYSNHNVPPFRSPYPDKERNLNNANCAPFDAEVVDNLWGKQMWWDTRTGVH,glycan array binding signal (z-score),[1],0.01
same,glycan array binding signal (z-score),[2],-0.71
same,glycan array binding signal (z-score),[3],-0.358
same,glycan array binding signal (z-score),GlcA(b1-6)Gal,0.626
same,glycan array binding signal (z-score),[4],-0.147
same,glycan array binding signal (z-score),[5],1.93
same,glycan array binding signal (z-score),[6],-0.199
same,glycan array binding signal (z-score),[7],2.44
same,glycan array binding signal (z-score),[8],0.415
same,glycan array binding signal (z-score),GlcNAc(b1-6)GalNAc,0.174
same,glycan array binding signal (z-score),Kdn(a2-3)Gal(b1-4)GlcNAc,-0.615
same,glycan array binding signal (z-score),[9],-0.25
same,glycan array binding signal (z-score),[10],-0.177
same,glycan array binding signal (z-score),[11],0.12
same,glycan array binding signal (z-score),[12],1.45
same,glycan array binding signal (z-score),[13],-0.512
same,glycan array binding signal (z-score),[14],-0.201
same,glycan array binding signal (z-score),[15],-0.508
same,glycan array binding signal (z-score),[16],-0.129
same,glycan array binding signal (z-score),[17],-0.647
same,glycan array binding signal (z-score),[18],-0.631
same,glycan array binding signal (z-score),[19],-0.311
same,glycan array binding signal (z-score),[20],-0.276
